Assay in all cases: DAPPL (digital affinity profiling via proximity ligation, sequencing); 10 mM Tris-HCl pH 7.5, 50 mM NaCl, 1 mM DTT, 4% glycerol, room temperature, 30 min; GST-TFs on glutathione beads, 16-mer random dsDNA library, 0.1% formaldehyde crosslink after washing; high values mean tight binding
One experiment deals with T1, FEV (Homo sapiens, UniProt Q99581 1-238).
T1 sequence: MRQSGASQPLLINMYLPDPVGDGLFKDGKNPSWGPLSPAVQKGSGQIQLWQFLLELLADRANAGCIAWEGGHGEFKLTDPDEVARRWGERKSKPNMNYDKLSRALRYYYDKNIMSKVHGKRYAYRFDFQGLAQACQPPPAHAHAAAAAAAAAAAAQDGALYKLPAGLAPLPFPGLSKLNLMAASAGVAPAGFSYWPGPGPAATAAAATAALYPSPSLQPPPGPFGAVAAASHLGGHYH
The settings on record: protein: recombinant; tags: N-terminal GST; dsDNA, one strand shown. A digest of the protocol: (§1)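 In yeast, human transcription factors were expressed with a GST fusion, then pulled down on glutathione beads and given DNA barcodes. Pooled with a tag-only sample, they were exposed to 200 nmole of a 16-mer random double-stranded DNA library (Tris/NaCl/DTT/glycerol buffer, room temperature, 30 min), washed, crosslinked with 0.1% formaldehyde, proximity-ligated using BsaI/T4 ligase for 1 h at 37 °C, PCR-amplified and read on an Illumina NextSeq500. Each hexamer's frequency of reads for a factor, divided by the matching frequency for the tag-only sample, gives the binding signal.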

The target in the next experiment is ETV5 (Homo sapiens, UniProt P41161 1-510). The settings on record: protein: recombinant; tags: N-terminal GST; dsDNA, one strand shown. The gist of the method: as §1
The next experiment addresses HSF1 (Homo sapiens, UniProt Q00613 1-529). The settings on record: protein: recombinant; tags: N-terminal GST; chain copies: 3; dsDNA, one strand shown. A digest of the protocol:
as §1

A further experiment has as its target T2, SPIC (Homo sapiens, UniProt Q8N5J4 1-248).
T2 sequence: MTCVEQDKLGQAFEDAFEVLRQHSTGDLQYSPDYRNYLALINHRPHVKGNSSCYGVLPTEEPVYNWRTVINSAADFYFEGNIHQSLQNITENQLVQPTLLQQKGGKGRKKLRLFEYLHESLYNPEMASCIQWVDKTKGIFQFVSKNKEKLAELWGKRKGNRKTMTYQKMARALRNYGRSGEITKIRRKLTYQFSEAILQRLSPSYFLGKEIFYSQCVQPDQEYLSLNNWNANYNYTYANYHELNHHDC
The settings on record: protein: recombinant; tags: N-terminal GST; dsDNA, one strand shown. A digest of the protocol:
as §1

The next experiment addresses ELF4 (Homo sapiens, UniProt Q99607 1-663). The note with it: protein: recombinant; tags: N-terminal GST; dsDNA, one strand shown. The gist of the method:
as §1

The next experiment deals with T3, ELK4 (Homo sapiens, UniProt P28324-2 1-405).
T3 sequence: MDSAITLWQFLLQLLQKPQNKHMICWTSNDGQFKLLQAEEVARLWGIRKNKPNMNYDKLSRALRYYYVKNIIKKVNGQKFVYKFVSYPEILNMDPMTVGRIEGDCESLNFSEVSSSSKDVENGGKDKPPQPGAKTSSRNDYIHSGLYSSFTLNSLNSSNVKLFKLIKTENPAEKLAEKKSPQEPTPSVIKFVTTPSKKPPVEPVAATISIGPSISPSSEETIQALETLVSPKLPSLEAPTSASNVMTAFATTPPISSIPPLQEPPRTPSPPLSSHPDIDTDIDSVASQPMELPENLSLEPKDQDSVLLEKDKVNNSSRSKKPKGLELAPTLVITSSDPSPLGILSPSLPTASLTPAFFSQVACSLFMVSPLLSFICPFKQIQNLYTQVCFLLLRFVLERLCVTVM
The settings on record: protein: recombinant; tags: N-terminal GST; dsDNA, one strand shown. A digest of the protocol:
as §1

The target in a further experiment is T4, ETV2 (Homo sapiens, UniProt O00321 1-342).
T4 sequence: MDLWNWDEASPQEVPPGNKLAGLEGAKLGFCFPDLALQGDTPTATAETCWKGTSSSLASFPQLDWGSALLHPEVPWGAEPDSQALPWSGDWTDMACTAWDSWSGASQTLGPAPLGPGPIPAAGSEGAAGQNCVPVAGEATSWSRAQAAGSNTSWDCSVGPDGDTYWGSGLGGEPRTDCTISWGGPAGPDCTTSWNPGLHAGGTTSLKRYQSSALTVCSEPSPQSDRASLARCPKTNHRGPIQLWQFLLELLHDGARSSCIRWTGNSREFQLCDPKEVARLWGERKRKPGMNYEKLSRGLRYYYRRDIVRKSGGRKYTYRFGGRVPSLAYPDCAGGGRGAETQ
The settings on record: protein: recombinant; tags: N-terminal GST; dsDNA, one strand shown. The gist of the method: as §1

A further experiment addresses T5, ELF3 (Homo sapiens, UniProt P78545 1-371).
T5 sequence: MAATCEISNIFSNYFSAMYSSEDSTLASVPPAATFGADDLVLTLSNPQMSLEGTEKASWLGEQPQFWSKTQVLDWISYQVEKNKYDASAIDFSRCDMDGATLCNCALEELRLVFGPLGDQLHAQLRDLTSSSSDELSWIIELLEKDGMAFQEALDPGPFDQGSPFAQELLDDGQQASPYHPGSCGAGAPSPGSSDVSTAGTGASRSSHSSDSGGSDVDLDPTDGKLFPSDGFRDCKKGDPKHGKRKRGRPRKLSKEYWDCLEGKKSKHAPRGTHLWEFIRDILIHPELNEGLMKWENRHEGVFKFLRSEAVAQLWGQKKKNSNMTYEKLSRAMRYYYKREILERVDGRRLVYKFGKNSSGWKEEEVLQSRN
The note with it: protein: recombinant; tags: N-terminal GST; dsDNA, one strand shown. The gist of the method: as §1

In the next experiment the target is CRX (Homo sapiens, UniProt O43186 1-299). The note with it: protein: recombinant; tags: N-terminal GST; dsDNA, one strand shown. A digest of the protocol:
as §1

Another experiment concerns the target ETV1 (Homo sapiens, UniProt P50549 1-477). The settings on record: protein: recombinant; tags: N-terminal GST; dsDNA, one strand shown. The gist of the method: as §1

Chain of ETV5 (P41161 whole entry): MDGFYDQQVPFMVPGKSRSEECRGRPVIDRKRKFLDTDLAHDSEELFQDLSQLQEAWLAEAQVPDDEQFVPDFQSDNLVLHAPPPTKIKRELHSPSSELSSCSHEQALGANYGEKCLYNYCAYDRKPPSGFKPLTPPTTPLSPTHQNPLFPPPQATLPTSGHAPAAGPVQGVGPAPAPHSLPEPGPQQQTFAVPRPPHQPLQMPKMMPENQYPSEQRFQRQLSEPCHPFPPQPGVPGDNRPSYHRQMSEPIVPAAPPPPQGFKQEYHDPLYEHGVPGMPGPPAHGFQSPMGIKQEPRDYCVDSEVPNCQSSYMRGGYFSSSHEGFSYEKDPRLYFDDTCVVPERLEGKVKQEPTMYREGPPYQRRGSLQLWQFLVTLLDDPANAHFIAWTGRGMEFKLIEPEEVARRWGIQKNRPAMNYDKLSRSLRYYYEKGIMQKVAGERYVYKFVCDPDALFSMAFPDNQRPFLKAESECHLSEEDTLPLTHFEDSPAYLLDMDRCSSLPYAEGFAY
Chain of ETV1 (P50549 whole entry): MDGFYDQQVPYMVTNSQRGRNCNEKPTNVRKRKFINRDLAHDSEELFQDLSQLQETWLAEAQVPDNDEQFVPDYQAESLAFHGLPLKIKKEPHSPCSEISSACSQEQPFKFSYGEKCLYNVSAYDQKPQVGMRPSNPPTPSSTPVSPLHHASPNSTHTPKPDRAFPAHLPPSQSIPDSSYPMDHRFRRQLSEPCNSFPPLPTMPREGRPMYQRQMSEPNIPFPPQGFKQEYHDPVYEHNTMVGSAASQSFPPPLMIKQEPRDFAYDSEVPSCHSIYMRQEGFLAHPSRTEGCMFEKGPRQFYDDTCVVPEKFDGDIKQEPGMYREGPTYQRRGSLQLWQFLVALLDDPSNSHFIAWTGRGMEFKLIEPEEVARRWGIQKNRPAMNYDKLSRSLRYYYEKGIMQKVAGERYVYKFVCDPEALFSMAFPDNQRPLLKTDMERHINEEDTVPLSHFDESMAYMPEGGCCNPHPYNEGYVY
Chain of HSF1 (Q00613 whole entry): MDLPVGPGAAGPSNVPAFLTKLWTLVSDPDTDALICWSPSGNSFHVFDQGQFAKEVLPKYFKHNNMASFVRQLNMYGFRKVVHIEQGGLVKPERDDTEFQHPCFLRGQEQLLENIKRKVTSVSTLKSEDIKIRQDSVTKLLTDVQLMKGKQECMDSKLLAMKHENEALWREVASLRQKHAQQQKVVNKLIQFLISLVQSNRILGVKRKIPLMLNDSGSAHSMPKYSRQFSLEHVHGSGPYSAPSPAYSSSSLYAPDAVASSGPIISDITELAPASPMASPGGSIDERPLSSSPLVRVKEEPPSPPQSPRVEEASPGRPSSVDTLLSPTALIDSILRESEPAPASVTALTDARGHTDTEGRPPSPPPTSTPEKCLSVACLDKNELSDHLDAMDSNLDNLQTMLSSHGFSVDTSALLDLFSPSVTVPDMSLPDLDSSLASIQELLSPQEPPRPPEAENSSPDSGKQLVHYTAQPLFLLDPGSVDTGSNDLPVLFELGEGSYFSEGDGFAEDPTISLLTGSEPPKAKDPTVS
Chain of ELF4 (Q99607 whole entry): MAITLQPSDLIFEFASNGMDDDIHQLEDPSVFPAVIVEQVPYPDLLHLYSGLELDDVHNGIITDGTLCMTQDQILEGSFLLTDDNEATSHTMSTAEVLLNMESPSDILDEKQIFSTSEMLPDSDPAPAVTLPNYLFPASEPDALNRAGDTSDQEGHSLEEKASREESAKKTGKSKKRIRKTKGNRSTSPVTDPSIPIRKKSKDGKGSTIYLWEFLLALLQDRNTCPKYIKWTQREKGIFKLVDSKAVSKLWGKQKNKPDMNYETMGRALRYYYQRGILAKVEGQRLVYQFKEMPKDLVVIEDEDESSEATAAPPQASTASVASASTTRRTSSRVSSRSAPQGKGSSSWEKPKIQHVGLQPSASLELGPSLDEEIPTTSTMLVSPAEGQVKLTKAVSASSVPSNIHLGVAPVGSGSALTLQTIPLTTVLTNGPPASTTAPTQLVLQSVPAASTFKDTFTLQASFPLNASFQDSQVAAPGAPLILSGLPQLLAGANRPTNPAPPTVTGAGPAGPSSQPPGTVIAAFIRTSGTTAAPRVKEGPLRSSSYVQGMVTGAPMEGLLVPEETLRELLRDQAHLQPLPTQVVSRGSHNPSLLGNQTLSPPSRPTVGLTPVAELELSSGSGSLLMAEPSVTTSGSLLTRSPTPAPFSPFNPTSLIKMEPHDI
Chain of CRX (O43186 whole entry): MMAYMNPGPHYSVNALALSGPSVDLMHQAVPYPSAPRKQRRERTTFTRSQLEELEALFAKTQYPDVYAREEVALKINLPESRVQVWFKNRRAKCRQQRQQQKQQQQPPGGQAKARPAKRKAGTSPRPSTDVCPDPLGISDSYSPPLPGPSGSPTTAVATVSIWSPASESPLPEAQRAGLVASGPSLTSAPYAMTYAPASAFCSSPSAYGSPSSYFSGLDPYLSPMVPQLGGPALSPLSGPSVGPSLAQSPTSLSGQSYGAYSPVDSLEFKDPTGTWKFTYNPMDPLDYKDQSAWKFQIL

In the case of TTCGCA, the binding signal with FEV was 1.4 fold enrichment (6-mer frequency, TF over GST control); with ETV5, 1.15 fold enrichment (6-mer frequency, TF over GST control); with HSF1 it was 1.31 fold enrichment (6-mer frequency, TF over GST control); in the experiment with SPIC, 1.32 fold enrichment (6-mer frequency, TF over GST control); in the experiment with ELF4, 1.26 fold enrichment (6-mer frequency, TF over GST control); with ELK4 it was 1.2 fold enrichment (6-mer frequency, TF over GST control). Moreover, the binding signal is 1.34 fold enrichment (6-mer frequency, TF over GST control) in the experiment with ETV2; 1.11 fold enrichment (6-mer frequency, TF over GST control) in the experiment with ELF3; 1.28 fold enrichment (6-mer frequency, TF over GST control) in the experiment with CRX; 1.32 fold enrichment (6-mer frequency, TF over GST control) with ETV1.

Take GCTGAA: the binding signal with FEV was 1.03 fold enrichment (6-mer frequency, TF over GST control); in the experiment with ETV5, 1.16 fold enrichment (6-mer frequency, TF over GST control); with HSF1, 1.04 fold enrichment (6-mer frequency, TF over GST control); with SPIC, 1.31 fold enrichment (6-mer frequency, TF over GST control); in the experiment with ELF4, 1.1 fold enrichment (6-mer frequency, TF over GST control); with ELK4 it was 1.23 fold enrichment (6-mer frequency, TF over GST control). Besides, the binding signal with ETV2 is 1.21 fold enrichment (6-mer frequency, TF over GST control); with ELF3, 1.18 fold enrichment (6-mer frequency, TF over GST control); with CRX it was 1.05 fold enrichment (6-mer frequency, TF over GST control); in the experiment with ETV1, 1.05 fold enrichment (6-mer frequency, TF over GST control).

As for TCCCTT, the binding signal was 1.51 fold enrichment (6-mer frequency, TF over GST control) with FEV; 1.5 fold enrichment (6-mer frequency, TF over GST control) in the experiment with ETV5; 1.51 fold enrichment (6-mer frequency, TF over GST control) in the experiment with HSF1; 1.66 fold enrichment (6-mer frequency, TF over GST control) in the experiment with SPIC; 1.68 fold enrichment (6-mer frequency, TF over GST control) with ELF4; 1.41 fold enrichment (6-mer frequency, TF over GST control) with ELK4. The binding signal in the experiment with ETV2 is 1.32 fold enrichment (6-mer frequency, TF over GST control); with ELF3, 1.5 fold enrichment (6-mer frequency, TF over GST control); in the experiment with CRX, 1.69 fold enrichment (6-mer frequency, TF over GST control); in the experiment with ETV1 it was 1.49 fold enrichment (6-mer frequency, TF over GST control).

AGTATC: the binding signal was 1.12 fold enrichment (6-mer frequency, TF over GST control) in the experiment with FEV; 1.18 fold enrichment (6-mer frequency, TF over GST control) in the experiment with ETV5; 1.03 fold enrichment (6-mer frequency, TF over GST control) with HSF1; 1.14 fold enrichment (6-mer frequency, TF over GST control) with SPIC; 1.12 fold enrichment (6-mer frequency, TF over GST control) in the experiment with ELF4; 1.1 fold enrichment (6-mer frequency, TF over GST control) with ELK4. The binding signal was 1.26 fold enrichment (6-mer frequency, TF over GST control) with ETV2; 1.16 fold enrichment (6-mer frequency, TF over GST control) in the experiment with ELF3; 1.03 fold enrichment (6-mer frequency, TF over GST control) with CRX; 1.07 fold enrichment (6-mer frequency, TF over GST control) with ETV1.

As to ACCTGG, the binding signal with FEV is 1.17 fold enrichment (6-mer frequency, TF over GST control); in the experiment with ETV5, 1.2 fold enrichment (6-mer frequency, TF over GST control); with HSF1, 1.2 fold enrichment (6-mer frequency, TF over GST control); in the experiment with SPIC it was 1.18 fold enrichment (6-mer frequency, TF over GST control); with ELF4 it was 1.33 fold enrichment (6-mer frequency, TF over GST control); with ELK4, 1.25 fold enrichment (6-mer frequency, TF over GST control). The binding signal with ETV2 was 1.35 fold enrichment (6-mer frequency, TF over GST control); with ELF3, 1.19 fold enrichment (6-mer frequency, TF over GST control); in the experiment with CRX it was 1.14 fold enrichment (6-mer frequency, TF over GST control); with ETV1 it was 1.29 fold enrichment (6-mer frequency, TF over GST control).

On to TCCTCT, for which the binding signal with FEV was 1.63 fold enrichment (6-mer frequency, TF over GST control); in the experiment with ETV5, 1.64 fold enrichment (6-mer frequency, TF over GST control); in the experiment with HSF1, 1.51 fold enrichment (6-mer frequency, TF over GST control); in the experiment with SPIC, 1.67 fold enrichment (6-mer frequency, TF over GST control); with ELF4, 1.69 fold enrichment (6-mer frequency, TF over GST control); with ELK4 it was 1.53 fold enrichment (6-mer frequency, TF over GST control). Also, the binding signal in the experiment with ETV2 is 1.68 fold enrichment (6-mer frequency, TF over GST control); in the experiment with ELF3, 1.66 fold enrichment (6-mer frequency, TF over GST control); with CRX, 1.79 fold enrichment (6-mer frequency, TF over GST control); with ETV1 it was 1.74 fold enrichment (6-mer frequency, TF over GST control).

As to ATGCCC, the binding signal is 1.34 fold enrichment (6-mer frequency, TF over GST control) in the experiment with FEV; 1.28 fold enrichment (6-mer frequency, TF over GST control) with ETV5; 1.19 fold enrichment (6-mer frequency, TF over GST control) with HSF1; 1.54 fold enrichment (6-mer frequency, TF over GST control) with SPIC; 1.33 fold enrichment (6-mer frequency, TF over GST control) in the experiment with ELF4; 1.36 fold enrichment (6-mer frequency, TF over GST control) with ELK4. In addition, the binding signal in the experiment with ETV2 is 1.26 fold enrichment (6-mer frequency, TF over GST control); with ELF3, 1.34 fold enrichment (6-mer frequency, TF over GST control); with CRX, 1.12 fold enrichment (6-mer frequency, TF over GST control); with ETV1 it was 1.31 fold enrichment (6-mer frequency, TF over GST control).

As for AATTTT, the binding signal in the experiment with FEV was 1.22 fold enrichment (6-mer frequency, TF over GST control); in the experiment with ETV5, 1.29 fold enrichment (6-mer frequency, TF over GST control); with HSF1, 1.51 fold enrichment (6-mer frequency, TF over GST control); with SPIC it was 1.17 fold enrichment (6-mer frequency, TF over GST control); with ELF4 it was 1.32 fold enrichment (6-mer frequency, TF over GST control); with ELK4, 1.3 fold enrichment (6-mer frequency, TF over GST control). For the same sequence, the binding signal with ETV2 is 1.46 fold enrichment (6-mer frequency, TF over GST control); in the experiment with ELF3 it was 1.41 fold enrichment (6-mer frequency, TF over GST control); in the experiment with CRX, 1.29 fold enrichment (6-mer frequency, TF over GST control); with ETV1 it was 1.23 fold enrichment (6-mer frequency, TF over GST control).

The record behind these values is PMC7862700, “An all-to-all approach to the identification of sequence-specific readers for epigenetic DNA modifications on cytosine”.
